The values that follow come from PubChem BioAssay (NCATS).

Inconclusive results are not listed. A number with no mark means an inactive call. Activity calls are given as the source filed them. Calls come from the whole dose curve; as a rule, active = well fitted inhibition curve with a large enough effect; inconclusive = small, poorly fitted or top-dose-only effect; inactive = flat fitted curve, though single readings scatter.
Potency is the fitted concentration of half-maximal effect.

System in one assay: not listed separately
Put plainly: qHTS profiling for inhibitors of Plasmodium falciparum proliferation (AID 504749).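 For activity, negative = inhibition: 0% = DMSO vehicle and full inhibition = artemisinin control.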 Note: nearly all actives have a fitted effect of over 60% in size. The conditions noted are these: P. falciparum in erythrocytes, SYBR Green DNA, 72 h; at 28.7 µM (top of the series); parasite line A. The essentials: (§1)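 Quantitative HTS: compounds pinned into medium, infected erythrocytes added (0.3% parasitemia, 2.5% hematocrit), 72 h culture at 37 C under 5% CO2. Saponin/Triton lysis with SYBR Green I, overnight RT, then fluorescence read.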
(Quantitative high-throughput screening tests each substance at several concentrations.)
For `CC(C)NC(C)Cc1ccc(I)cc1` (configuration not stated), the activity, negative = inhibition is 11.4%.

`CCCCc1ccc(C(=O)O)nc1`: the activity, negative = inhibition is 0.211%.

Regarding `NC(=O)CN1CC(O)CC1=O` (configuration not stated), the activity, negative = inhibition was 3.26%.

As to `CCCN1CCC[C@H](c2cccc(O)c2)C1`, the activity, negative = inhibition was 8.52%.

For `O=C(O)C(Cl)Cl`, the activity, negative = inhibition was 7.93%.

Regarding `C=CCN1CC[C@]23CCCCC2[C@H]1Cc1ccc(O)cc13` (some centres not stated), the activity, negative = inhibition is 18.6%.

Consider `c1ccc(C2(c3ccccc3)CC2C2=NCCN2)cc1` (configuration not stated), for which the activity, negative = inhibition was -23%.

As for `Cc1ccc(Cl)c(O)c1`, the activity, negative = inhibition is 9.64%.

Take `CN1C2CCC1CC(OC(=O)c1cc(Cl)cc(Cl)c1)C2` (configuration not stated): the activity, negative = inhibition is -1.17%.

Turning to `C1CCC(NC2CCCCC2)CC1`, the activity, negative = inhibition is 7.71%.

In the case of `Cc1cc(O)ccc1Cl`, the activity, negative = inhibition is 4.69%.

Turning to `CCCCCCCCCC(CC)c1ccc(S(=O)(=O)O)cc1` (configuration not stated), the activity, negative = inhibition was 4.98%.

Take `CC[N+]1(CCOC(=O)C(O)(c2ccccc2)c2ccccc2)CCCCC1`: the activity, negative = inhibition was -23.7%.

With `O=C(O)COc1ccccc1`, the activity, negative = inhibition is -0.911%.

The assay is the same for the next values; noted with them: P. falciparum in erythrocytes, SYBR Green DNA, 72 h; at 28.7 µM (top of the series); parasite line B.
Regarding `CC(C)NC(C)Cc1ccc(I)cc1` (configuration not stated), the activity, negative = inhibition was -12.4%.

Consider `CCCCc1ccc(C(=O)O)nc1`, for which the activity, negative = inhibition was 1.46%.

With `NC(=O)CN1CC(O)CC1=O` (configuration not stated), the activity, negative = inhibition is 7.69%.

Take `CCCN1CCC[C@H](c2cccc(O)c2)C1`: the activity, negative = inhibition was -0.779%.

In the case of `O=C(O)C(Cl)Cl`, the activity, negative = inhibition was -3.72%.

As for `C=CCN1CC[C@]23CCCCC2[C@H]1Cc1ccc(O)cc13` (some centres not stated), the activity, negative = inhibition is 4.44%.

As to `c1ccc(C2(c3ccccc3)CC2C2=NCCN2)cc1` (configuration not stated), the activity, negative = inhibition is -12.8%.

As for `Cc1ccc(Cl)c(O)c1`, the activity, negative = inhibition is 15%.

For `CN1C2CCC1CC(OC(=O)c1cc(Cl)cc(Cl)c1)C2` (configuration not stated), the activity, negative = inhibition was 5.18%.

Consider `C1CCC(NC2CCCCC2)CC1`, for which the activity, negative = inhibition was 9.08%.

With `Cc1cc(O)ccc1Cl`, the activity, negative = inhibition was -0.29%.

As for `CCCCCCCCCC(CC)c1ccc(S(=O)(=O)O)cc1` (configuration not stated), the activity, negative = inhibition is 0.132%.

In the case of `CC[N+]1(CCOC(=O)C(O)(c2ccccc2)c2ccccc2)CCCCC1`, the activity, negative = inhibition is -20.1%.

With `O=C(O)COc1ccccc1`, the activity, negative = inhibition is 7.97%.

The assay is the same for the next values; noted with them: P. falciparum in erythrocytes, SYBR Green DNA, 72 h; parasite line A.
Consider `CCCCCCCCCCCCCCCC[N+](C)(C)C`, for which the Potency is 11.2 µM (active).

As for `CC(=O)[O][Hg][c]1ccccc1`, the Potency is 3.98 µM (active).

For `O=[N+]([O-])c1ccc([As](=O)(O)O)cc1`, the Potency was 6.31 µM (active).

For a further assay, the system named is 3D7. The assay is described as above. Particulars: P. falciparum in erythrocytes, SYBR Green DNA, 72 h; series mostly up to 28.7 µM. The essentials:
as §1
`CCCCCCCCCCCCCCCC[N+](C)(C)C`: the Potency is 8.91 µM (active).

As for `C[C@]12CCC(=O)C(O)=C1CC[C@@H]1[C@H]3CCC(=O)[C@@]3(C)CC[C@@H]12`, the Potency entry was “inactive”.

As for `CC(C)NC(C)Cc1ccc(I)cc1` (configuration not stated), the Potency result was “inactive”.

In the case of `CCCCc1ccc(C(=O)O)nc1`, the Potency result was “inactive”.

On to `CC(=O)OCC1=C(C(=O)O)N2C(=O)[C@@H](N)[C@@H]2SC1`, for which the Potency entry is “inactive”.

Turning to `NC(=O)CN1CC(O)CC1=O` (configuration not stated), the Potency entry was “inactive”.

On to `CCCN1CCC[C@H](c2cccc(O)c2)C1`, for which the Potency entry is “inactive”.

Regarding `O=C(O)C(Cl)Cl`, the Potency entry is “inactive”.

Consider `CC(=O)[O][Hg][c]1ccccc1`, for which the Potency is 12.6 µM (active).

As to `C=CCN1CC[C@]23CCCCC2[C@H]1Cc1ccc(O)cc13` (some centres not stated), the Potency entry was “inactive”.

Consider `c1ccc(C2(c3ccccc3)CC2C2=NCCN2)cc1` (configuration not stated), for which the Potency entry is “inactive”.

For the molecule `Cc1ccc(Cl)c(O)c1`, the Potency entry was “inactive”.

In the case of `CN1C2CCC1CC(OC(=O)c1cc(Cl)cc(Cl)c1)C2` (configuration not stated), the Potency entry is “inactive”.

For `O=[N+]([O-])c1ccc([As](=O)(O)O)cc1`, the Potency is 10 µM (active).

As for `C1CCC(NC2CCCCC2)CC1`, the Potency entry was “inactive”.

`Cc1cc(O)ccc1Cl`: the Potency result was “inactive”.

For the molecule `CCCCCCCCCC(CC)c1ccc(S(=O)(=O)O)cc1` (configuration not stated), the Potency result was “inactive”.

As for `CC[N+]1(CCOC(=O)C(O)(c2ccccc2)c2ccccc2)CCCCC1`, the Potency entry is “inactive”.

`O=C(O)COc1ccccc1`: the Potency entry is “inactive”.

For `CN[C@@H]1C[C@@H](c2ccc(Cl)c(Cl)c2)c2ccccc21`, the Potency result was “inactive”.

In another assay the test system is 7G8. The assay is described as above. The conditions noted are these: P. falciparum in erythrocytes, SYBR Green DNA, 72 h; series mostly up to 28.7 µM. The essentials: as §1
Turning to `CCCCCCCCCCCCCCCC[N+](C)(C)C`, the Potency is 11.2 µM (active).

Consider `C[C@]12CCC(=O)C(O)=C1CC[C@@H]1[C@H]3CCC(=O)[C@@]3(C)CC[C@@H]12`, for which the Potency result is “inactive”.

On to `CC(C)NC(C)Cc1ccc(I)cc1` (configuration not stated), for which the Potency is 10 µM (active).

Take `CCCCc1ccc(C(=O)O)nc1`: the Potency entry was “inactive”.

For `CC(=O)OCC1=C(C(=O)O)N2C(=O)[C@@H](N)[C@@H]2SC1`, the Potency result is “inactive”.

In the case of `NC(=O)CN1CC(O)CC1=O` (configuration not stated), the Potency result was “inactive”.

For `O=C(O)C(Cl)Cl`, the Potency entry is “inactive”.

Turning to `CC(=O)[O][Hg][c]1ccccc1`, the Potency was 1 µM (active).

In the case of `C=CCN1CC[C@]23CCCCC2[C@H]1Cc1ccc(O)cc13` (some centres not stated), the Potency is 11.2 µM (active).

As for `Cc1ccc(Cl)c(O)c1`, the Potency entry was “inactive”.

Turning to `CN1C2CCC1CC(OC(=O)c1cc(Cl)cc(Cl)c1)C2` (configuration not stated), the Potency is 6.31 µM (active).

Turning to `O=[N+]([O-])c1ccc([As](=O)(O)O)cc1`, the Potency was 3.55 µM (active).

Consider `C1CCC(NC2CCCCC2)CC1`, for which the Potency entry is “inactive”.

As to `CCCCCCCCCC(CC)c1ccc(S(=O)(=O)O)cc1` (configuration not stated), the Potency entry was “inactive”.

As to `O=C(O)COc1ccccc1`, the Potency entry was “inactive”.

Turning to `CN[C@@H]1C[C@@H](c2ccc(Cl)c(Cl)c2)c2ccccc21`, the Potency was 10 µM (active).

In the next assay the test system is AA1029. The description is as above. Particulars: P. falciparum in erythrocytes, SYBR Green DNA, 72 h; series mostly up to 28.7 µM. A digest of the protocol: as §1
As to `CC(C)NC(C)Cc1ccc(I)cc1` (configuration not stated), the Potency entry was “inactive”.

As to `CCCCc1ccc(C(=O)O)nc1`, the Potency entry is “inactive”.

For `NC(=O)CN1CC(O)CC1=O` (configuration not stated), the Potency entry is “inactive”.

As to `CCCN1CCC[C@H](c2cccc(O)c2)C1`, the Potency entry was “inactive”.

As to `O=C(O)C(Cl)Cl`, the Potency result is “inactive”.

As to `CC(=O)[O][Hg][c]1ccccc1`, the Potency is 4.47 µM (active).

Consider `C=CCN1CC[C@]23CCCCC2[C@H]1Cc1ccc(O)cc13` (some centres not stated), for which the Potency result was “inactive”.

Regarding `c1ccc(C2(c3ccccc3)CC2C2=NCCN2)cc1` (configuration not stated), the Potency entry is “inactive”.

For the molecule `Cc1ccc(Cl)c(O)c1`, the Potency entry was “inactive”.

In the case of `CN1C2CCC1CC(OC(=O)c1cc(Cl)cc(Cl)c1)C2` (configuration not stated), the Potency result was “inactive”.

As to `O=[N+]([O-])c1ccc([As](=O)(O)O)cc1`, the Potency was 3.98 µM (active).

Turning to `C1CCC(NC2CCCCC2)CC1`, the Potency entry is “inactive”.

Turning to `Cc1cc(O)ccc1Cl`, the Potency result was “inactive”.

For `CCCCCCCCCC(CC)c1ccc(S(=O)(=O)O)cc1` (configuration not stated), the Potency entry is “inactive”.

Turning to `O=C(O)COc1ccccc1`, the Potency entry was “inactive”.
